Values joined by “and” are separate entries in the source; they are usually repeats but may differ in a detail not shown here. Identical values can stand only once. This is part of a sample that, as a whole, favours compounds with a hit. Of some 83,000 tested, about 20% had one in any assay.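 Assay: single dose, 48 h. Readout: percent growth (0 = no net growth; negative = cell death). Active: <10.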 Active and inactive are the calls of the source.
System: U251 CNS
Experiment: NCI-60 one-dose screen, 48 h (100 = growth as untreated, 0 = no growth, -100 = all killed)
Settings: 10 µM unless noted

| Structure (SMILES) | growth |
| --- | --- |
| COc1cc2c(c(OC)c1OC)-c1ccc(OC)c(=O)cc1[C@@H](NC(C)=O)CC2 | 22.5% (inactive) and 14.1% (inactive) and 19% (inactive) |
| CCN(CC)CCCC(CNc1ccnc2cc(Cl)ccc12)c1ccc(Cl)cc1 (stereo not drawn) | -71.9% (active) and -57.4% (active) |
| COc1ccc(/C(C#N)=C/c2ccccn2)cc1 | 97.9% (inactive) and 101% (inactive) |
| Nc1ccc(N=Nc2ccc(S(=O)(=O)O)cc2)cc1S(=O)(=O)O | 99.6% (inactive) and 95.5% (inactive) |
| O=C1OC2(c3ccccc31)c1ccc(O)c(O)c1Oc1c2ccc(O)c1O | 104% (inactive) |
| CCNC(=O)Nc1ccc(-c2nc3c(c(N4CCOC[C@@H]4C)n2)CCN(C2COC2)C3)cc1 | 55.9% (inactive) and 7.52% (active) |
| CC(C)Cc1ccc(C(C)C(=O)NCc2ccc(Cn3c(=O)sn(CCCCl)c3=O)cc2)cc1 (stereo not drawn) | 95.6% (inactive) and 7.88% (active) |
| OCc1ccccn1 | 102% (inactive) |
| Nc1ncnc2c1ncn2C1CC(O)C(CO)O1 (stereo not drawn) | 102% (inactive) and 100% (inactive) |
| CCCCCCCCCCCCCCCc1cc(O)ccc1N | 68.1% (inactive) and 81.1% (inactive) |
| Cc1ccc2nc3c(nc2c1)-c1cccc2cccc-3c12 | 78.8% (inactive) |
| O=[N+]([O-])c1ccc(/C=N\NC(=S)Nc2ccc(F)cc2)cc1 | 82.8% (inactive) and 83.4% (inactive) |
| CCN(CC)C(=O)c1cccnc1 | 96.2% (inactive) |
| Oc1nc(NCCc2ccccc2)sc1/C=C1\C=Nc2ncccc21 | 7.63% (active) and 15.8% (inactive) |
| COc1cc2nc(N3CCN(C(=O)C4COc5ccccc5O4)CC3)nc(N)c2cc1OC (stereo not drawn) | 91.8% (inactive) and 86.8% (inactive) and 99.1% (inactive) |
| COc1ccc(Cn2c(NCCN=C(N)N)nc(=O)n(Cc3ccc(F)cc3)c2=O)cc1 | 81.7% (inactive) |
| CC(C)CNC(=O)c1ccccc1C(=O)NC1(C(=O)NCC(C)C)CCCC1 | 109% (inactive) and 105% (inactive) |
| Cn1c(=O)n(-c2ccc(C(C)(C)C#N)cc2)c2c3cc(-c4cnc5ccccc5c4)ccc3ncc21 | 8.23% (active) and 8.1% (active) |
| CN(C)c1ccc(C(Cc2ccc3ccccc3n2)Cc2ccc3ccccc3n2)cc1 | 43.5% (inactive) and 81.2% (inactive) |
| NS(=O)(=O)c1cc2c(cc1Cl)NC(C(Cl)Cl)NS2(=O)=O (stereo not drawn) | 86.5% (inactive) and 104% (inactive) |
| Nc1ccccc1Nc1ccccc1 | 89.3% (inactive) and 86.7% (inactive) |
| c1ccc2c(CC3=NCCN3)cccc2c1 | 94.6% (inactive) and 100% (inactive) |
| Clc1ccc(NC(Nc2ccc(Cl)cc2)C(Cl)(Cl)Cl)cc1 | 95% (inactive) and 110% (inactive) |
| CCOc1ccc2c(S(=O)(=O)O)cccc2c1[N+](=O)[O-] | 101% (inactive) and 99.9% (inactive) |
| CCN(CC)CCCC(C)N(Cc1ccccc1)CC(O)c1ccc(Cl)cc1 (stereo not drawn) | 105% (inactive) and 102% (inactive) |
| Cn1cnc([N+](=O)[O-])c1Sc1ncnc2nc[nH]c12 | 78.6% (inactive) and 93.7% (inactive) |
| Nc1nc2ncc(CNc3ccc(C(=O)N[C@@H](CCc4nn[nH]n4)C(=O)O)cc3)nc2c(=O)[nH]1 | 99.8% (inactive) and 91.4% (inactive) |
| Oc1c(Cl)cc(Cl)cc1Sc1cc(Cl)cc(Cl)c1O | 48.8% (inactive) and 8.95% (active) and 71.5% (inactive) |
| O=S1(=O)CC(Br)C(Br)C1 (stereo not drawn) | 98% (inactive) and 97% (inactive) |
| CN(C)c1ccc2nc3ccc(N)cc3[n+](-c3ccccc3)c2c1 | 16% (inactive) and 3.13% (active) |

System: PC-3 prostate
Experiment: as above
Settings: 10 µM unless noted

| Structure (SMILES) | growth |
| --- | --- |
| COc1cc2c(c(OC)c1OC)-c1ccc(OC)c(=O)cc1[C@@H](NC(C)=O)CC2 | 25.6% (inactive) and 20.7% (inactive) and 7.6% (active) |
| CCN(CC)CCCC(CNc1ccnc2cc(Cl)ccc12)c1ccc(Cl)cc1 (stereo not drawn) | 34.2% (inactive) and 19.3% (inactive) |
| N#CCCOc1ccccc1 | 88.7% (inactive) |
| COc1ccc(/C(C#N)=C/c2ccccn2)cc1 | 104% (inactive) and 101% (inactive) |
| CCN(CC)C(=S)SSC(=S)N(CC)CC | 68.5% (inactive) and 108% (inactive) |
| Nc1ccc(N=Nc2ccc(S(=O)(=O)O)cc2)cc1S(=O)(=O)O | 92.2% (inactive) and 74% (inactive) |
| CCN(CC)CCOc1ccc2c(c1)C(=O)c1cc(OCCN(CC)CC)ccc1-2 | 70.6% (inactive) and 35.9% (inactive) |
| O=C1OC2(c3ccccc31)c1ccc(O)c(O)c1Oc1c2ccc(O)c1O | 81% (inactive) and 89.2% (inactive) |
| O=S(=O)(Nc1ccccc1)C1CCCCC1 | 92.6% (inactive) and 105% (inactive) |
| CCNC(=O)Nc1ccc(-c2nc3c(c(N4CCOC[C@@H]4C)n2)CCN(C2COC2)C3)cc1 | 26.6% (inactive) and 12.6% (inactive) |
| CC(C)Cc1ccc(C(C)C(=O)NCc2ccc(Cn3c(=O)sn(CCCCl)c3=O)cc2)cc1 (stereo not drawn) | 91.9% (inactive) and -69.6% (active) |
| OCc1ccccn1 | 97.8% (inactive) |
| Nc1ncnc2c1ncn2C1CC(O)C(CO)O1 (stereo not drawn) | 110% (inactive) and 102% (inactive) |
| CCCCCCCCCCCCCCCc1cc(O)ccc1N | 34.6% (inactive) and 22.2% (inactive) |
| Cc1ccc2nc3c(nc2c1)-c1cccc2cccc-3c12 | 87.4% (inactive) |
| O=[N+]([O-])c1ccc(/C=N\NC(=S)Nc2ccc(F)cc2)cc1 | 101% (inactive) and 86% (inactive) |
| CCN(CC)C(=O)c1cccnc1 | 100% (inactive) |
| CN1CCN(CCC=C2c3ccccc3Sc3ccc(S(=O)(=O)N(C)C)cc32)CC1 | 52.7% (inactive) and 61.6% (inactive) |
| Oc1nc(NCCc2ccccc2)sc1/C=C1\C=Nc2ncccc21 | 19.2% (inactive) and 25.9% (inactive) |

| Structure (SMILES) | growth |
| --- | --- |
| COc1cc2nc(N3CCN(C(=O)C4COc5ccccc5O4)CC3)nc(N)c2cc1OC (stereo not drawn) | 91.7% (inactive) and 93.1% (inactive) and 110% (inactive) |
| c1ccc2cc(C[n+]3ccn(Cc4ccc5ccccc5n4)c3)ccc2c1 | 4.09% (active) and 14.7% (inactive) |
| COc1ccc(Cn2c(NCCN=C(N)N)nc(=O)n(Cc3ccc(F)cc3)c2=O)cc1 | 83% (inactive) and 87.1% (inactive) |
| O=C(N/N=C/c1cccc2ccccc12)C1CC1 | 100% (inactive) and 102% (inactive) |
| CC(C)CNC(=O)c1ccccc1C(=O)NC1(C(=O)NCC(C)C)CCCC1 | 97.9% (inactive) and 96.3% (inactive) |
| Cn1c(=O)n(-c2ccc(C(C)(C)C#N)cc2)c2c3cc(-c4cnc5ccccc5c4)ccc3ncc21 | 13.2% (inactive) and -18% (active) |
| CN(C)c1ccc(C(Cc2ccc3ccccc3n2)Cc2ccc3ccccc3n2)cc1 | 16% (inactive) and 61.5% (inactive) |
| Cc1ccc(S(=O)(=O)Nc2ccc3cc([N+](=O)[O-])ccc3c2[N+](=O)[O-])cc1 | 71.7% (inactive) and 73.4% (inactive) |
| NS(=O)(=O)c1cc2c(cc1Cl)NC(C(Cl)Cl)NS2(=O)=O (stereo not drawn) | 99% (inactive) and 99.8% (inactive) |
| Nc1ccccc1Nc1ccccc1 | 87.6% (inactive) and 91.7% (inactive) |
| c1ccc2c(CC3=NCCN3)cccc2c1 | 103% (inactive) and 96.2% (inactive) |
| Clc1ccc(NC(Nc2ccc(Cl)cc2)C(Cl)(Cl)Cl)cc1 | 91.9% (inactive) |
| CCOc1ccc2c(S(=O)(=O)O)cccc2c1[N+](=O)[O-] | 93.4% (inactive) and 87.4% (inactive) |
| CCN(CC)CCCC(C)N(Cc1ccccc1)CC(O)c1ccc(Cl)cc1 (stereo not drawn) | 87.7% (inactive) and 93.2% (inactive) |
| Cn1cnc([N+](=O)[O-])c1Sc1ncnc2nc[nH]c12 | 76.6% (inactive) and 91.5% (inactive) |
| Nc1nc2ncc(CNc3ccc(C(=O)N[C@@H](CCc4nn[nH]n4)C(=O)O)cc3)nc2c(=O)[nH]1 | 101% (inactive) and 85.3% (inactive) |
| Oc1c(Cl)cc(Cl)cc1Sc1cc(Cl)cc(Cl)c1O | 10.7% (inactive) and 1.87% (active) and 48% (inactive) |
| O=S1(=O)CC(Br)C(Br)C1 (stereo not drawn) | 86.3% (inactive) and 92.6% (inactive) |
| CN(C)c1ccc2nc3ccc(N)cc3[n+](-c3ccccc3)c2c1 | 22.2% (inactive) and 7.58% (active) |

— PubChem BioAssay (NCI)
